Results: PubChem BioAssay (NCI)
Compounds without any hit were thinned out: in the full panel of roughly 83,000, 20% have a hit.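 Assay: single dose, 48 h. Readout: percent growth (0 = no net growth; negative = cell death). Active: <10.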 Active and inactive are the calls of the source.

Columns and labels:
Assay in all cases: NCI-60 one-dose screen, 48 h (100 = growth as untreated, 0 = no growth, -100 = all killed)
Details in all cases: 10 µM unless noted
[1] = tested on: NCI-H23 lung
[2] = tested on: NCI-H226 lung
[3] = tested on: NCI-H322M lung
[4] = tested on: HOP-62 NSCLC
[5] = tested on: NCI-H460 lung
[6] = tested on: 786-0 renal
[7] = tested on: MDA-MB-231 breast
[8] = tested on: SF-268 CNS
[9] = tested on: M14 melanoma
[10] = tested on: PC-3 prostate
[11] = tested on: UACC-62 melanoma
[12] = tested on: SK-MEL-28 melanoma
[13] = tested on: SN12C renal
[14] = tested on: UO-31 renal
[15] = tested on: OVCAR-5 ovarian
[16] = tested on: NCI/ADR-RES ovarian
[17] = tested on: MDA-MB-435 melanoma
[18] = tested on: SW-620 colon
[19] = tested on: HCT-116 colon
[20] = tested on: KM12 colon

Measured: growth

O=c1[nH]c2cc(Cl)ccc2n1C1CCN(CCCC(c2ccc(F)cc2)c2ccc(F)cc2)CC1
inactive: [1] 59.7% | [2] 126% | [3] 78.1% | [4] 67.2% | [6] 11.5% | [7] 29.2% | [8] 24.8% | [11] 39.7% | [13] 20.1% | [15] 76.3% | [16] 51.9% | [17] 18.2%
active: [5] -49.2% | [9] -52.2% | [10] 7.82% | [12] -90.8% | [14] -48.3% | [18] -80.7% | [19] 3.23% | [20] -94.6%

CO[C@@H]([CH2][Hg][S]C#N)[C@@H]([CH2][Hg][S]C#N)OC
active: [19] -100%
inactive: [1] 92.3% | [2] 106% | [3] 101% | [4] 99.8% | [5] 127% | [6] 120% | [7] 96.1% | [8] 100% | [9] 81.3% | [10] 78.8% | [11] 88.9% | [12] 104% | [13] 98.2% | [14] 94.6% | [15] 107% | [16] 93.7% | [17] 98.7% | [18] 22.3% | [20] 107%

O=[N+]([O-])c1ccc(/C=C/C=C/c2ccc(S(=O)(=O)F)cc2)c(Cl)c1
inactive: [1] 96.4% | [2] 99.8% | [3] 94.7% | [4] 99.9% | [5] 107% | [6] 97.5% | [7] 99.3% | [8] 96.1% | [9] 100% | [10] 91.8% | [11] 94.9% | [12] 98.6% | [13] 96.7% | [14] 79.2% | [15] 112% | [16] 104% | [17] 92.9% | [18] 104% | [19] 106% | [20] 97.1%

N#C[Se]CCCNS(=O)(=O)C1CC2C=CC1C2 (centres undefined)
active: [1] -37.5% | [2] -66.5% | [3] -19.9% | [4] -71.6% | [5] -18.3% | [6] -87.4% | [7] -71.8% | [8] -55.7% | [9] -47.9% | [10] -19.2% | [11] -54.1% | [12] -15.3% | [13] -25.6% | [14] -98.7% | [15] 4.98% | [16] -3.8% | [17] -41.2% | [18] 1.26% | [19] -31.9% | [20] -5.35%

[Cl][Hg][n]1cnc2c(Cl)c(Cl)c(Cl)cc21
inactive: [1] 101% | [2] 119% | [3] 93.4% | [4] 109% | [5] 98.1% | [6] 112% | [7] 108% | [8] 88% | [9] 94.5% | [10] 88.7% | [11] 86.5% | [12] 107% | [13] 102% | [14] 86.4% | [15] 132% | [16] 104% | [17] 107% | [18] 114% | [19] 103% | [20] 97.8%

CC(=O)Nc1ccc(Cc2ccc(NC(C)=O)cc2)cc1
inactive: [1] 107% | [2] 107% | [3] 108% | [4] 94.1% | [5] 104% | [6] 101% | [7] 105% | [8] 117% | [9] 99.9% | [10] 71.4% | [11] 107% | [12] 109% | [13] 101% | [14] 78% | [15] 90.7% | [16] 95.9% | [17] 106% | [18] 117% | [19] 94.9% | [20] 139%

C[C@@H]1CC[C@@H]2[C@@H]1[C@H](OC(=O)/C=C/C1CCCCC1)[C@]1(C3CCCCC3)C[C@@H](OC(=O)CO)[C@@]2(C)O1
active: [6] -10.1% | [14] -44.2%
inactive: [1] 71.5% | [2] 56.9% | [3] 85.6% | [4] 69.7% | [5] 64.2% | [7] 61.5% | [8] 39.6% | [9] 65.2% | [10] 31.1% | [11] 69.5% | [12] 74.5% | [13] 31.2% | [15] 101% | [16] 12.2% | [17] 72.9% | [18] 66.4% | [19] 39.6% | [20] 56%

O=C(C(=O)N1CCCC1)c1cn(CCCCCn2cc(C(=O)C(=O)N3CCCC3)c3ccccc32)c2ccccc12
inactive: [1] 91.1% | [2] 89% | [3] 93.9% | [4] 102% | [5] 91.3% | [6] 105% | [7] 77.2% | [8] 91.4% | [9] 95.9% | [10] 65.9% | [11] 65.3% | [12] 106% | [13] 82.3% | [14] 61.6% | [15] 106% | [16] 84.4% | [17] 87.6% | [18] 91.9% | [19] 94.1% | [20] 86.3%

Oc1ccc(O)c2c1C1(Cl)C(Cl)=C(Cl)C2(Cl)C1(Cl)Cl
inactive: [1] 59.3% | [2] 59% | [3] 33.1% | [4] 47.4% | [5] 55.3% | [6] 69.1% | [7] 41.3% | [8] 44.7% | [9] 32.6% | [10] 42.4% | [11] 37.1% | [12] 67.9% | [13] 56.4% | [14] 44.2% | [15] 70.1% | [16] 40.5% | [18] 56.9% | [19] 28.4% | [20] 34.6%
active: [17] -3.33%

COP(=S)(OC)Oc1ccc(SC)c(C)c1
inactive: [1] 97.7% | [2] 85.6% | [3] 108% | [4] 95.4% | [5] 110% | [6] 104% | [7] 113% | [8] 110% | [9] 101% | [10] 85.9% | [11] 95.5% | [12] 115% | [13] 100% | [14] 80.2% | [15] 93.2% | [16] 100% | [17] 100% | [18] 106% | [19] 103% | [20] 105%

CCOC(=O)Nc1cc(Cl)c([N+](=O)[O-])c(NC(=O)OCC)n1
inactive: [1] 87.8% | [2] 100% | [3] 97.1% | [4] 126% | [5] 109% | [6] 104% | [7] 108% | [8] 75.2% | [9] 84.8% | [10] 92.2% | [11] 82.6% | [12] 79% | [13] 96.5% | [14] 99.5% | [15] 104% | [16] 102% | [17] 65.4% | [18] 71.3% | [19] 53.5% | [20] 71.3%

CCOC(=O)/C(C#N)=C/c1ccc(N(CCCl)CCCl)cc1
inactive: [1] 94.9% | [2] 72.2% | [3] 110% | [4] 81.7% | [5] 41.4% | [6] 84.1% | [7] 90.8% | [8] 77.5% | [9] 105% | [10] 69.7% | [11] 66.5% | [12] 99% | [13] 72.4% | [14] 79.3% | [15] 106% | [16] 94.8% | [17] 94.4% | [18] 87.3% | [19] 97% | [20] 106%

COC(=O)C[Se]C(=O)c1ccccc1OC(C)=O
inactive: [1] 76.2% | [2] 56.3% | [3] 77.5% | [4] 32.7% | [5] 76.5% | [6] 89.8% | [7] 71.3% | [8] 72.3% | [9] 49.3% | [10] 77.7% | [11] 77.8% | [12] 84.1% | [13] 93.2% | [14] 35.7% | [15] 38.6% | [16] 24.2% | [17] 87.9% | [18] 97.8% | [19] 10.9% | [20] 22.1%

O=C1NC(=O)C(=Cc2cn(Cc3ccccc3)c3ccccc23)C(=O)N1
active: [2] -68.9%
inactive: [1] 93.2% | [3] 81.7% | [4] 73.9% | [5] 29.9% | [6] 104% | [7] 84.9% | [8] 90.8% | [9] 99.5% | [10] 84.2% | [11] 40.6% | [12] 98% | [13] 88.8% | [14] 71.7% | [15] 18.4% | [16] 106% | [17] 91.4% | [18] 83.6% | [19] 86.1% | [20] 99.5%

COc1ccc(C2SCC(=O)Nc3c2c(C)nn3-c2nc3ccc(C)cc3s2)cc1O (centres undefined)
active: [17] -25.5%
inactive: [1] 55.3% | [2] 67.6% | [3] 56.3% | [4] 38.3% | [5] 15.7% | [6] 58.4% | [7] 36% | [8] 44.8% | [10] 19.9% | [11] 40.2% | [12] 51.1% | [13] 49.6% | [14] 28.4% | [15] 67.2% | [16] 17.3% | [18] 28.1% | [19] 34.1% | [20] 16.2%

c1ccc(CCN2CCCCC2Cc2ccccc2)cc1 (centres undefined)
inactive: [1] 86.2% | [2] 102% | [3] 78.5% | [4] 97.2% | [5] 116% | [6] 102% | [7] 96.4% | [8] 99.4% | [9] 94.7% | [10] 103% | [11] 92.4% | [12] 97.5% | [13] 99.2% | [14] 74.7% | [15] 83% | [16] 87.8% | [17] 118% | [18] 107% | [19] 78.1% | [20] 103%
